{"source": "PubChem BioAssay AID493169", "about": "(National Center for Advancing Translational Sciences (NCATS), 2011)", "note": "Records with an inconclusive call do not appear. The source made the active and inactive calls. Calls follow the shape of the dose curve; as a rule, active = well fitted inhibition curve with a large enough effect; inconclusive = small, poorly fitted or top-dose-only effect; inactive = flat fitted curve, though single readings scatter. % is scaled to controls: 0 for no effect and ±100 for the full control effect; potency is read from the fitted curve at half-maximal effect."}
{"assay": "CHOP2 Reporter Counterscreen Assay for Inhibitors of Ubiquitin-specific Protease USP2a;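 also: activated enterokinase alone at 50 pM in a cell-free format rather than USP2a or CHOP2; nearly all actives have a fitted effect of over 55% in size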", "conditions": "purified enterokinase, fluorogenic substrate, 485/531 nm; series mostly up to 38.3 µM; activity change, negative = inhibition: at the top concentration", "summary_of_the_method": "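Fluorescence (485/531 nm) read 10 min after adding 25nM reporter substrate to 50 pM activated EK preincubated 30 min RT with compound; Tris pH 8.0/CaCl2/CHAPS buffer. Data normalized to buffer-alone inhibition; concentration-response curves fitted.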"}
{"smiles": "CC1(C)CC(=O)C=C(NCc2cccs2)C1", "activity change, negative = inhibition": "2.48% (inactive)"}
{"smiles": "O=C1CC(Nc2ccc(N3CCOCC3)cc2)C(=O)N1c1cccc(C(F)(F)F)c1", "note": "(stereo not given)", "activity change, negative = inhibition": "0.0866% (inactive)"}
{"smiles": "Cn1c(C(=O)N2CCN(Cc3ccc4c(c3)OCO4)CC2)cc2sccc21", "activity change, negative = inhibition": "2.17% (inactive)"}
{"smiles": "CN(C)c1ccc(-c2ccccc2)nn1", "activity change, negative = inhibition": "2.68% (inactive)"}
{"smiles": "Cc1cccc2c1N(CCCOc1ccc(C(C)(C)C)cc1)C(=O)C2=O", "activity change, negative = inhibition": "-1.62% (inactive)"}
{"smiles": "O=C(CCNc1cccc(Cl)c1)c1ccco1", "activity change, negative = inhibition": "-1.57% (inactive)"}
{"smiles": "C#CCOCCOCCOCCNc1nc(N2CCN(C(=O)CCCCCCCCCCNC(=O)[C@@H](CCC(=O)O)n3cc(CCCCCN)nn3)CC2)nc(N2CCN(C(=O)CCCCCCCCCCNC(=O)[C@H]([C@@H](C)CC)n3cc(CCCCCN)nn3)CC2)n1", "Potency": "5.01 µM (active)"}
{"smiles": "COc1ccc(/C=C(\\NC(=O)c2ccc(OC)c(OC)c2)C(=O)N2CCN(C)CC2)cc1", "activity change, negative = inhibition": "-1.05% (inactive)"}
{"smiles": "COc1ccc(-c2noc(CSc3nnc(Cc4ccccc4)n3-c3ccc(Cl)cc3)n2)cc1", "activity change, negative = inhibition": "-4.97% (inactive)"}
{"smiles": "COC(=O)c1cc2sc(Cl)cc2n1Cc1nc(-c2ccccc2)oc1C", "activity change, negative = inhibition": "0.214% (inactive)"}
{"smiles": "Cc1ccc(N2CN=c3s/c(=C\\c4cccnc4)c(=O)n3C2)cc1", "activity change, negative = inhibition": "3.22% (inactive)"}
{"smiles": "CCC(C)NC(=O)C1CN(S(=O)(=O)c2ccccc2)CCN1S(=O)(=O)c1ccccc1", "note": "(stereo not given)", "activity change, negative = inhibition": "-0.106% (inactive)"}
{"smiles": "CCOC(=O)N1CCN(C(=O)c2cc3c(ccc4ccccc43)oc2=O)CC1", "activity change, negative = inhibition": "-1.78% (inactive)"}
{"smiles": "Cc1cc2c(c(=O)n1CC1CCCO1)C(c1ccco1)C(C#N)=C(N)O2", "note": "(stereo not given)", "activity change, negative = inhibition": "1.78% (inactive)"}
{"smiles": "COc1ccc(Cl)cc1S(=O)(=O)Nc1cccc(C(=O)O)c1", "activity change, negative = inhibition": "-0.065% (inactive)"}
{"smiles": "CC(C)(C)C1CCC2(CC1)Nc1cccc3cccc(c13)N2", "activity change, negative = inhibition": "-1.38% (inactive)"}
{"smiles": "COc1ccc(C(=O)OCC(=O)c2c[nH]c3ccccc23)c(OC)c1", "activity change, negative = inhibition": "-3.08% (inactive)"}
{"smiles": "COc1ccc(CCN2CC(C#N)=C3c4cc(OC)c(OC)cc4CCN3C2)cc1OC", "activity change, negative = inhibition": "1.78% (inactive)"}
{"smiles": "CNc1cccccc1=S", "activity change, negative = inhibition": "-3.13% (inactive)"}
{"smiles": "O=C(O)CC1(CC(=O)Nc2ccc3ccccc3c2)CCCCC1", "activity change, negative = inhibition": "2.49% (inactive)"}
{"smiles": "O=C(CSCCO)Nc1cccc2ccccc12", "activity change, negative = inhibition": "-4.29% (inactive)"}
{"smiles": "CC12CN3CC(C)(CN(C1)C3c1ccc(Cl)cc1Cl)C2O", "note": "(stereo not given)", "activity change, negative = inhibition": "2.93% (inactive)"}
{"smiles": "O=C(Nc1cccc(Cl)c1)Nc1nnc(CC2=CCCCC2)s1", "activity change, negative = inhibition": "2.28% (inactive)"}
{"smiles": "O=C(NC12CC3CC(CC(C3)C1)C2)C1=COCCO1", "activity change, negative = inhibition": "-0.965% (inactive)"}
{"smiles": "COc1cc(/C=C/c2cc[n+](C)cc2)ccc1OCC(=O)Nc1ccc(Cl)c(Cl)c1", "Potency": "11.2 µM (active)"}
{"smiles": "O=C(Nc1nnc(SCC(=O)N2CCCC2)s1)C1CC(=O)N(c2ccc(F)cc2)C1", "note": "(stereo not given)", "Potency": "10 µM (active)"}
{"smiles": "O=C(O)c1cc(N2N=C(C(F)(F)F)/C(=C/C=C/c3ccco3)C2=O)ccc1Cl", "Potency": "3.98 µM (active)"}
{"smiles": "CCOc1ccc(NC(=O)CSc2nnc(Cn3c(=O)sc4ccccc43)n2C)cc1", "activity change, negative = inhibition": "3.46% (inactive)"}
{"smiles": "COc1ccccc1-n1c(SCC(=O)Nc2ccc(C)cc2)nc(O)cc1=O", "activity change, negative = inhibition": "-9.74% (inactive)"}
{"smiles": "O=C(Nc1ccc(N2CCCC2)cc1)c1ccc(Br)cc1", "Potency": "5.01 µM (active)"}
{"smiles": "COc1ccc2[nH]c(=O)c(CN(C3CCCCC3)C(c3nnnn3Cc3ccco3)C(C)C)cc2c1", "note": "(stereo not given)", "Potency": "10 µM (active)"}
{"smiles": "c1coc(CNc2nc(-c3cccs3)cs2)c1", "activity change, negative = inhibition": "-0.623% (inactive)"}
{"smiles": "O=c1/c(=C/c2ccco2)sc2n1CN(c1cccc(Br)c1)CN=2", "activity change, negative = inhibition": "-0.633% (inactive)"}
{"smiles": "Cc1noc(C)c1NC(=O)Nc1ccc2c(c1)C(=O)N([C@H](C)CO)C[C@H](C)[C@@H](CN(C)S(=O)(=O)c1ccccc1)O2", "activity change, negative = inhibition": "-0.98% (inactive)"}
{"smiles": "COc1ccc(OC)c(NC(=O)CSc2nc(O)cc(=O)n2CC(C)C)c1", "activity change, negative = inhibition": "0.692% (inactive)"}
{"smiles": "O=C(CCc1nc(-c2ccccc2F)no1)NC1CCCCCC1", "activity change, negative = inhibition": "1.18% (inactive)"}
{"smiles": "Cn1c(SCc2nc3ccccc3s2)nnc1-c1cccs1", "activity change, negative = inhibition": "1.81% (inactive)"}
{"smiles": "Cc1ccccc1[C@@H]1C(C#N)=C(N)S[C@H]1C(=O)c1ccccc1", "activity change, negative = inhibition": "-0.33% (inactive)"}
{"smiles": "Cc1ccc(-c2c(C#N)c(N)nc3c2CCCCC3)o1", "activity change, negative = inhibition": "1.52% (inactive)"}
{"smiles": "COCc1cc(C)nc(SCC[N+](C)(C)CC(=O)Nc2cccc(C(F)(F)F)c2)c1C#N", "activity change, negative = inhibition": "-16.9% (inactive)"}
